High-throughput results (PubChem BioAssay)
A selection: hits, their analogues and other compounds. The true share with any hit is near 0.3%.
USP2a block = qHTS Assay for Inhibitors of Ubiquitin-specific Protease USP2a Using CHOP2 as the Reporter. 0.01% of 330,000 active. Potency, µM (top dose mostly 38.3 µM), for the others: at the top dose activity change, negative = inhibition, usual class: inhibitors. AID 463254, 2010. Ubiquitin carboxyl-terminal hydrolase 2 (Homo sapiens), O75604. USP2 core, Ub-CHOP2 coupled fluorogenic reporter, 485/531;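 also: potency is read from the fitted curve at half-maximal effect; plate controls were DMSO wells for no effect and full inhibition by NEM control for full effect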
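USP2 core (10nM final) preincubated 30min RT with compound in 20mM Tris-HCl pH 8.0, 2mM CaCl2, 2mM beta-mercaptoethanol, 0.05% CHAPS; 25nM Ub-CHOP2 plus 25nM reporter substrate added, fluorescence (Ex485/Em531) read after 60min.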
CCT chaperon mod = High-Throughput Screening for Modulators of Cytosolic Chaperonin Activity; activity change, % (no concentration beside the values), hits read low; 0.3% of 360,000 active; purified chaperonin ATPase assay, HTRF ADP detection, 30 min; in the data active = activity change below about -30%; also: % is scaled to controls: 0 for no effect and ±100 for the full control effect
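TRiC (40 or 20 nM final, by batch activity) in 30 mM Tris pH 7.4, 100 mM KCl, 5 mM MgCl2, 1 mM DTT was treated with compound at 76 uM single dose, then 10 uM ATP, 30 min at 37 °C. ADP was read by HTRF Transcreener.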
ASM inhibitor = Inhibitors of Secretory Acid Sphingomyelinase (S-ASM): qHTS; Sphingomyelin phosphodiesterase (Homo sapiens), P17405; placental ASM, HMU-PC fluorogenic substrate, 60 min; Potency, µM (top dose mostly 57.5 µM), without a hit: top-dose activity change, negative = inhibition, actives largely listed as inhibitors; 0.006% of 340,000 active; AID 504937, 2011; also: potency is read from the fitted curve at half-maximal effect
Target sequence (P17405 47-631 limits assumed): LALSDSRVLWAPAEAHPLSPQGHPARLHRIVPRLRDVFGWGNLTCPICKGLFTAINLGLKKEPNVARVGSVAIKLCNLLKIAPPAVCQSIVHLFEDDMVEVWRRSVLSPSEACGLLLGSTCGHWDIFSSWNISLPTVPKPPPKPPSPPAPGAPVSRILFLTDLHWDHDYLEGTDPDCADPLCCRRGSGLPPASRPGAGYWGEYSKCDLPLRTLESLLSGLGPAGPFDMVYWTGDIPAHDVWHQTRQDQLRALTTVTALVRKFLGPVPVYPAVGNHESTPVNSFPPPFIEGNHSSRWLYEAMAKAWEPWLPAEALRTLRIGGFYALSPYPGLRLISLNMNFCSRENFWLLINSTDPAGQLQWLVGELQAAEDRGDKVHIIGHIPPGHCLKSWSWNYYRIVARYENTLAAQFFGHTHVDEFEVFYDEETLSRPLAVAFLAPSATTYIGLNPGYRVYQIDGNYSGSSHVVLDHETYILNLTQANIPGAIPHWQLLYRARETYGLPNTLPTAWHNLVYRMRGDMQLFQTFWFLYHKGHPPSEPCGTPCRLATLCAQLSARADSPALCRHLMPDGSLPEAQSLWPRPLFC
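qHTS format. ASM enzyme prepared from human placenta hydrolyses the fluorogenic substrate HMU-PC0 (9 uM final) over 60 min at 37 °C after a 10 min compound preincubation.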
Mm-Cpn inhibitor = Inhibitors of TCP-1 ring complex (TRiC) of Methanococcus maripaludis (MmCpn): qHTS; purified Mm-Cpn ATPase, ADP Transcreener TR-FRET; 0.031% of 330,000 active; Potency, µM (highest dose often 76.9 µM), for the others: at the highest dose activity, negative = inhibition, usual class: inhibitors; also: potency is read from the fitted curve at half-maximal effect; % is scaled to controls: 0 for no effect and ±100 for the full control effect; nearly all actives have a fitted effect of over 80% in size
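Purified archaeal chaperonin (25 nM final) was preincubated with compound for 10 min at 37°C, then ATP (10 uM final) was added for 30 min at 37°C in Tris pH 7.4/KCl/MgCl2/DTT buffer. ADP was quantified by HTRF Transcreener TR-FRET.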
* marks the source's active call; other numbers are inactive results; u = inconclusive; x = not tested or not shown. Unless noted, calls follow the shape of the dose curve; as a rule, active = well fitted curve in the direction sought with a large enough effect; inconclusive = small, poorly fitted or top-dose-only effect, or another doubt; inactive = no such curve, though single readings can be large; an effect the other way counts as inactive or inconclusive.

SMILES	USP2a block	CCT chaperon mod	ASM inhibitor	Mm-Cpn inhibitor
COc1ccc(-c2nnc(NC(=O)C3CC3)o2)cc1	2%	1	1%	2%
COc1ccc2nc(N=Nc3ccc(N(C)C)cc3)sc2c1	-1%	0	0%	2%
CCCNC(=O)C(Cc1ccccc1C)NC(=O)c1ccc(C#N)cc1 (stereo unspecified)	0%	-38*	0%	1%
Cc1c(OC(C)C(=O)NCC2CCC(C(=O)O)CC2)ccc2c3c(c(=O)oc12)CCCC3 (stereo unspecified)	1%	-37*	4%	0%
NC(=O)CSc1nnc(Cc2csc(Nc3ccccc3)n2)n1Cc1ccccc1	5%	-69*	-6%	2%
C=C1CC2(OC1=O)c1ccccc1CCc1ccccc12	x	-5	-1%	x
O=C1NC(c2cccs2)Nc2sc3c(c21)CCCC3 (stereo unspecified)	1%	-94*	65%	2%
CN=C(NC#N)SCC(=O)c1ccc(Cl)cc1Cl	2%	-38*	-3%	0%
COC(=O)c1ccc2c(c1)C(NC(C)=O)CCc1cc(OC)c(OC)c(OC)c1-2 (stereo unspecified)	x	0	-2%	x
NC(=S)Nc1cccc(-c2n[nH]c(=S)o2)c1	0%	1	7%	u
Cc1nnc(Sc2cc(NCCO)c([N+](=O)[O-])c3nonc23)s1	2%	-58*	-4%	0%
CSc1nncc(/C(C)=N/O)n1	0%	-57*	-1%	0%
CCOC(=O)CSc1nc(C(C)C)nc2ccccc12	-1%	-43*	0%	-5%
CCCc1nnc(SCC(=O)Nc2ccc(OC)cc2)n1N	1%	-2	1%	2%
Cc1noc(C)c1COc1ccccc1C(=O)N1CCN(S(=O)(=O)c2cccc([N+](=O)[O-])c2)CC1	-1%	-57*	-1%	-1%
c1ccc(-c2nc(NCc3cccs3)c3ccccc3n2)cc1	5%	-48*	-10%	0%
COc1ccc(N2CCN(S(=O)(=O)CCNC(=O)COc3ccc(Cl)cc3)CC2)cc1	-5%	-40*	2%	0%
Cc1cc(C)nc(NC(=O)Cc2ccc([N+](=O)[O-])cc2)c1	3%	-34*	4%	0%
C=CCNC(=O)/C(=C\c1ccc(OC)cc1)NC(=O)c1ccc([N+](=O)[O-])cc1	4%	-35*	1%	2%
N[C@@]12CCc3nonc3[C@]1(O)CC(c1ccccc1)=[N+]2[O-]	-1%	-63*	2%	2%
Cc1ccc(C(C)C)c(O)c1C(=O)O	x	-2	2%	x
CCOC(=O)c1cc(-c2ccccc2)sc1NC(=O)C(C)(C)C	7%	-31*	10%	-1%
Cc1onc(-c2ccccc2Cl)c1C(=O)OCC(=O)Nc1ccc2c(c1)OCO2	1%	-4	-2%	-1%
Cc1cc2ccccn2c1C(=O)c1ccc(S(=O)(=O)N(C)C)cc1	1%	0	-11%	3%
O=C(COc1cccc(Cl)c1)Nc1nc(-c2ccc(S(=O)(=O)N3CCOCC3)cc2)cs1	-7%	-3	-8%	40µM*
SMILES	USP2a block	CCT chaperon mod	ASM inhibitor	Mm-Cpn inhibitor
O=C(c1cc2cc(Br)ccc2[nH]1)N1CCc2ccccc21	-2%	-38*	0%	-4%
Cc1ccc(C)c(NC(=O)Cn2nnc(-c3ccc(N4CCOCC4)cc3)n2)c1	2%	-79*	-2%	0%
Cc1cc(C(=O)Nc2cccc3c2O[C@@H](CN(C)S(C)(=O)=O)[C@H](C)CN([C@@H](C)CO)C3=O)n(C)n1	0%	-32*	-2%	-1%
COc1cc(F)cc(-c2ccc3c(c2)c(-c2cccs2)c(-c2cc(OC)cc(OC)c2)n3C)c1	-5%	1	48%	22µM*
N#Cc1c(-c2ccccc2)ccn(Cc2ccccc2Cl)c1=O	4%	0	0%	0%
O=C(/C=C/Nc1ccccc1C(F)(F)F)c1ccco1	1%	-1	23%	0%
N#Cc1ccc(-c2csc(NC(=O)c3ccc(N4C(=O)CCC4=O)cc3)n2)cc1	2%	-1	12%	32µM*
O=C(CN1C(=O)C2C3C=CC(C3)C2C1=O)NCCc1ccccc1 (stereo unspecified)	2%	-51*	-1%	u
CCOc1cc(/C=C2/SC(=S)N(CC3CCCO3)C2=O)ccc1O (stereo unspecified)	4%	0	-19%	0%
COc1ccc(-c2cc(NC=O)c3ncc(-c4ccc(OC)c(OC)c4)n3c2)c(OC)c1	x	0	x	x
COc1ccc(/C=N/N=C/c2ccc(OC)c(O)c2)cc1O	0%	-1	-5%	-1%
O=C(O)C1C2C=CC(C2)C1C(=O)Nc1ccc2c(c1)OCCO2 (stereo unspecified)	0%	-1	5%	0%
Cc1nnc(SCC(=O)Nc2ccc(OC(F)F)c(Cl)c2)n(N)c1=O	-5%	-40*	-1%	2%
CCc1ccc(NS(=O)(=O)c2cc3c4c(c2)CCN4C(=O)CC3)cc1	1%	-61*	-2%	1%
Cc1c(C(=O)N2CCOCC2)oc2ccc(S(=O)(=O)N3CCCC3)cc12	-1%	-7	-2%	35µM*
CCc1cc(C(=O)OC)c(NC(=O)c2cc(Br)cs2)s1	x	1	73%	x
COc1ccc(C(=O)NCc2nnc(SCC(=O)c3ccccc3)n2C)cc1	0%	-2	-2%	0%
COc1ccc(C(C)=O)cc1COC(=O)CNC(=O)c1ccccc1F	3%	1	4%	0%
Cc1ccc(OCCCC(=O)N2CCN(S(=O)(=O)c3cccc(F)c3)CC2)cc1	-1%	-3	5%	1%
Cc1cc(Cl)c2oc(C(=O)N3CCN(C(=O)c4ccco4)CC3)c(C)c2c1	4%	0	-4%	-2%
C=CCNC(=S)NNc1nc(N2CCCC2)nc(N2CCCC2)n1	2%	-54*	0%	-1%
Cc1c(C(=O)Nc2cccc(C(F)(F)F)c2)oc2ccc(S(=O)(=O)N3CCOCC3)cc12	-1%	-1	22µM*	-1%
Oc1[nH]c2c(Cl)cc(Cl)cc2c1N=NC(=S)NCC1CCCO1 (stereo unspecified)	-1%	-40*	-25%	0%
CN1CCN(S(=O)(=O)c2ccc([N+](=O)[O-])cc2)CC1	0%	0	-6%	2%
